# Screens deposited in PubChem BioAssay by National Center for Advancing Translational Sciences (NCATS).
# Rows were chosen to be rich in hits. Some 3.2% of all compounds tested hit in one or more screens of this group.
# TRb-SRC2 inh – inhibitors of human thyroid hormone receptor beta-SRC2 interaction; P10828; TRbeta-SRC2 peptide binding, fluorescence polarization; receptor liganded with 1 µM T3; Potency, µM (series often up to 106 µM), without a hit: at the highest dose activity change, negative = inhibition, most hits filed as inhibitors; 280,000 tested, 0.065% active; AID 1469;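 further: plate controls were bound peptide for no effect and peptide without receptor for full effect; nearly all actives have a fitted effect of over 50% in size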
# Target sequence (P10828 whole entry, looked up): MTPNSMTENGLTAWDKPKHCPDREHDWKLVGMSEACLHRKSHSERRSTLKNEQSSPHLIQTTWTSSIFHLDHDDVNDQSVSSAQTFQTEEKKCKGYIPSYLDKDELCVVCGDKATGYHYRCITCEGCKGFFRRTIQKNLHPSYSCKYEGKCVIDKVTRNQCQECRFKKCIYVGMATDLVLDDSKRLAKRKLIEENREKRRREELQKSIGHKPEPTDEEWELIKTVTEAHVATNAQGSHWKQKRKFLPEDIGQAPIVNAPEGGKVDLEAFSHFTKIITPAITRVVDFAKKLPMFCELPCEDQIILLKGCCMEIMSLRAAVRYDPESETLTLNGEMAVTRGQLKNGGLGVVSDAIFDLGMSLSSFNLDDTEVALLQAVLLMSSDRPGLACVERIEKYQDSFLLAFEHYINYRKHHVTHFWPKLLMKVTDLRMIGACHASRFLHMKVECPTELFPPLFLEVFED
#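 Human TRb LBD (0.6 uM) plus Texas Red-labeled SRC2 peptide (20 nM), 1uM T3, 5% DMSO, 5 hr at ambient temperature. Decreased polarization (555/632 nm) flags inhibition; data normalized to free and bound peptide controls.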
# Tau fluor cs – counter-screen for tau fibril formation inhibitors; 280,000 tested, 0.93% active; tau K18 P301L Alexa594 fluorescence, heparin fibrillization; Potency, µM (top dose mostly 57.7 µM), for the others: top-dose activity change, negative = decrease; further: nearly all actives have a fitted effect of over 55% in size
#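 Human tau K18 P301L (15 uM unlabeled, 0.24 uM Alexa 594-labeled) in 100 mM sodium acetate pH 7 with 20 uM heparin, 6 hr at 37 C. ThT 30 uM added, 1 hr ambient; Alexa 594 FP and total fluorescence read at 555/632 nm.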
# GoLoco inh red – inhibitors of human Gai1-RGS12 GoLoco interaction (red fluorophore); P63096; Gai1:RGS12 GoLoco peptide FP, rhodamine, 10 min; Potency, µM (highest dose often 61.6 µM), for the others: at the highest dose activity, negative = inhibition, most hits filed as inhibitors; 230,000 tested, 0.44% active; active means well fitted inhibition curve with a large enough effect, not every such curve was filed as active; inactive means no such curve, though single readings can be large or run the other way; further: nearly all actives have a fitted effect of over 30% in size
# TR SRC2 fluor cs – Texas Red fluorescence interference in TRb-SRC2 counter-screen; 280,000 tested, 0.29% active; TRb/SRC2 Texas Red total fluorescence interference; AID 1479; Potency, µM (doses to about 106 µM), without a hit: at the highest dose fluorescence change, negative = quenching; active means well fitted curve in either direction with a large enough effect; inconclusive means small, poorly fitted or top-dose-only effect
#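 Human TRb ligand-binding domain at 0.6 uM with 20 nM Texas Red SRC2 peptide in Tris buffer containing 1 uM T3 and 5% DMSO, incubated with compound 5 h at ambient temperature. Total fluorescence (555/632 nm) calculated as parallel + 2 × perpendicular.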
# Tau ThT inhib – inhibitors of human tau fibril formation, thioflavin T binding. Potency, µM (top dose mostly 57.4 µM), without a hit: top-dose activity, negative = inhibition, most hits filed as inhibitors. AID 1460. P10636. 270,000 tested, 2.1% active. recombinant tau K18 P301L (four-repeat tau fragment), heparin-induced fibrillization, ThT fluorescence; further: nearly all actives have a fitted effect of over 55% in size
# Target sequence (P10636 561-689 P618L limits assumed): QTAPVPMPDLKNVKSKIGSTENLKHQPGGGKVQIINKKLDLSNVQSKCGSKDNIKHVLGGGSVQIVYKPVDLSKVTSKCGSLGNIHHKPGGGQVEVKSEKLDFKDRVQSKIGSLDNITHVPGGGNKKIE
#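 Aggregation was driven by heparin (20 uM final) acting on recombinant tau […] bearing P301L in 100 mM sodium acetate pH 7; fibrils were detected with Thioflavin T.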
# Tau fibril FP – blocks human tau fibril formation measured by polarization. P10636. K18 P301L tau heparin fibrillization, Alexa594 FP, 6 h. Potency, µM (series often up to 57.7 µM), for inactives: at the highest dose activity, negative = inhibition, actives largely listed as inhibitors. 280,000 tested, 0.39% active; further: nearly all actives have a fitted effect of over 55% in size
#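 Human tau K18 […] P301L fragment, 15 uM unlabeled plus 0.24 uM Alexa 594-labeled tau (final), with compound and 20 uM heparin in 100 mM sodium acetate pH 7; 6 hr at 37 C, then Alexa 594 FP read.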
# Numbers without * were called inactive; u = inconclusive; x = no result shown; [ ] = another dose, or the depositor's remark. Unless noted, the call rests on the fitted dose curve; in most records, active means well fitted curve in the direction sought with a large enough effect; inconclusive means small, poorly fitted or top-dose-only effect, or another doubt; inactive means no such curve, though single readings can be large; an effect the other way counts as inactive or inconclusive. Unless noted, on the % scale 0 is the no-effect control and ±100 the full control effect; potency means the concentration at half of the fitted maximal effect.
SMILES,TRb-SRC2 inh,Tau fluor cs,GoLoco inh red,TR SRC2 fluor cs,Tau ThT inhib,Tau fibril FP
CCCCC(CC)CNCC(CC)CCCC (stereo unspecified),2%,x,-5%,-2%,x,x
Nc1nc(-c2nn(Cc3ccccc3F)c3ncccc23)ncc1C1CC1,-6%,x,x,-8%,x,x
COc1ccc(-c2cc(C(=O)NCc3cccs3)no2)cc1,5%,0%,4%,-1%,-6%,6%
Cc1ccc(C)c(CN2C(=O)c3ccccc3S(=O)(=O)c3ccc(C(=O)N4CCOCC4)cc32)c1,-30%,-25%,x,2.8µM*[quencher],-12%,2%
COc1ccc(SCC(Cc2ccccc2)N2CCN(CCc3ccccc3)CCC2=O)cc1 (stereo unspecified),3%,x,x,-2%,x,x
Cc1cnc(C(=O)Nc2ccc(C)c(S(=O)(=O)N(C)C)c2)cn1,-17%[53 µM],-4%,0%,35µM*[quencher],-1%,-2%
O=C(NNc1c2ccccc2nc2ccccc12)C(O)c1ccccc1 (stereo unspecified),-3%,u,4%,-3%,14µM*,11%
O=C(COc1ccccc1)N/N=C/c1ccc([N+](=O)[O-])o1,2%,-17%,-1%,1%,u,-3%
O=C(NC(Cc1c[nH]c2ccccc12)C(=O)Nc1ccc(F)c([N+](=O)[O-])c1)c1cccs1 (stereo unspecified),-3%,16µM*[quencher],5%,1%,u,15%
COC(=O)Cn1c(=O)c2c(n(Cc3ccccc3)c1=O)N/C(=C/c1ccc(Br)cc1)C2=O,1%,u,107%,-7%,16µM*,9%
Oc1ccc(/C=N/Nc2nc(-c3cccnc3)nc3ccccc23)c(O)c1,9%,11µM*[quencher],44%,-17%,2.2µM*,u
CCn1c2ccccc2c2cc(NC(=O)COC(=O)c3ccccc3F)ccc21,-16%,-26%,-6%,2%,-7%,1%
O=C(/C=C/c1cccs1)c1ccc(N2CCOCC2)cc1,3%,-22%,7%,-4%,16µM*,-5%
CCN(CCCNC(=O)c1cc(Nc2ccc(OC)cc2OC)nc2ccccc12)c1cccc(C)c1,3%,7.1µM*[quencher],x,-1%,u,5%
O=C(CNC(=O)C(c1ccccc1)c1ccccc1)N/N=C/c1ccc(O)cc1O,-1%,u,4%,1%,u,6%
O=C(Nc1ccc(-n2ccc(C(F)(F)F)n2)cc1)Nc1cccc(Cl)c1,6%,u,6%,-1%,13%,3.5µM*
CCN(CC)c1cc(C)c2cc(NC(=O)c3cccc(F)c3)ccc2n1,-2%,32µM*[quencher],x,0%,u,16%
Cc1ccc(C2c3[nH]c4ccccc4c3CCN2C(=O)CSc2ccccc2)cc1 (stereo unspecified),-2%,-14%,x,-1%,-7%,-1%
CCOC(=O)C1OC1C(=O)N[C@@H](CC(C)C)C(=O)NCCC(C)C (stereo partly specified),9%,x,x,-2%,x,x
COc1ccc(-c2ccc(OC)c(C3C4C=CCCC4(C)C(=O)N3Cc3ccccc3)c2)cc1 (stereo unspecified),-2%,x,x,0%,x,x
c1ccc2c(c1)[nH]c1c(N3CCCC3)ncnc12,-5%,-3%,-19%,-4%,-20%,13%
CC(C)C1O[C@H](/C=C\c2ccccc2)OCC1(C)C (stereo partly specified),x,x,0%[14.2 µM],x,x,x
Oc1ccc(Nc2nc(-c3ccc(Cl)cc3)cs2)cc1,-1%,7.9µM*[quencher],-4%,-23%,4µM*,u
NC(CC(=O)Nc1ccc(Oc2cc(F)c(F)cc2Br)cc1)C(=O)O (stereo unspecified),6%,x,x,2%,x,x
Cc1cccc(C2(c3cccc(C)c3)CC2C(=O)Nc2ccc([N+](=O)[O-])cc2O)c1 (stereo unspecified),0%,10µM*[quencher],10%,-1%,u,u
SMILES,TRb-SRC2 inh,Tau fluor cs,GoLoco inh red,TR SRC2 fluor cs,Tau ThT inhib,Tau fibril FP
O=C(CSc1ccc(-c2cccnc2)nn1)c1ccc([N+](=O)[O-])cc1,-5%,u,-3%,-6%,14µM*,-5%
CC(=O)OC[C@@H]1O[C@H](C/C=N\O[C@@H](C)c2cn([C@H]3COC[C@H]3O)nn2)C=C[C@@H]1OC(C)=O,0%[11.2 µM],-10%[11.6 µM],x,3%[11.2 µM],-13%[11.5 µM],-2%[11.6 µM]
Cc1ccc(NS(=O)(=O)c2ccc3[nH]c4c(c3c2)CCCC4)c(C)c1,5%,u,x,u,4%,14%
CO[C@@H]1COC(=O)[C@H](C)NC(=O)[C@@H](C)COC(=O)CCC[C@H]1C,7%[11.2 µM],-13%[11.6 µM],x,-1%[11.2 µM],-8%[11.5 µM],-7%[11.6 µM]
CC(=O)c1cccc(NC(=O)Nc2csc3c2CCCC3)c1,-7%,11µM*[quencher],0%,-1%,u,u
CNc1ccc(/C=C2\COc3ccccc3C2=O)cc1[N+](=O)[O-],-9%,-12%,7%,0%,1.6µM*,-2%
CCOc1ccc(NC(=O)Cn2c(=O)n(Cc3ccc(C(=O)NCc4ccc5c(c4)OCO5)cc3)c(=O)c3ccccc32)cc1,-4%,-21%,x,0%,-3%,28µM*
O=C(CN1c2ccccc2Sc2ccccc21)NNC(=S)Nc1ccc(Cl)cc1Cl,-3%,10µM*[quencher],9%,-2%,u,15%
CCC(=O)Nc1ccc(Nc2nc(C)c([N+](=O)[O-])c(Nc3ccc(NC(=O)CC)cc3)n2)cc1,8%,-28%,4%,-3%,28µM*,u
Cc1ccc(N(Cc2ccccc2)Cc2ccccc2)cc1,x,x,-1%[14.2 µM],x,x,x
CCN(CC)c1ccc(NC(=O)c2sc3nc(-c4ccccc4)cn3c2C)cc1,2%,u,x,-1%,2.2µM*,13%
COc1ccc(C2/C=C\CN(S(=O)(=O)c3ccc(C)cc3)C(Cc3ccccc3)C(=O)N2Cc2ccc(F)cc2)cc1 (stereo unspecified),5%,x,x,1%,x,x
O=C(NC1CCCCC1)C(c1cccnc1)N(C(=O)c1ccc(Cl)nc1)C1CCCCC1 (stereo unspecified),0%,-4%,3%,0%,-5%,2%
CNc1nc(-c2ccc(C(=O)N(C)C)cc2)nc2ccccc12,x,x,11%,x,x,x
CCOc1ccc2nc(N3C(=O)/C(=C/c4ccccc4)NC3=S)sc2c1,2%,u,x,-5%,3.5µM*,u
CSCC[C@H](NC(=O)CNC(=O)CNC(=O)[C@H](CO)NC(=O)[C@H](CCCNC(=N)N)NC(=O)[C@H](CO)NC(=O)[C@H](CC(C)C)NC(=O)[C@H](CC(C)C)NC(=O)CNC(=O)[C@H](C)NC(=O)[C@H](CC(C)C)NC(=O)[C@H](CCCNC(=N)N)NC(=O)[C@H](Cc1cnc[nH]1)NC(=O)[C@@H](NC(=O)[C@@H](N)C(C)C)[C@@H](C)O)C(=O)N[C@H](C(=O)N[C@@H](CCCCN)C(=O)N[C@@H](CO)C(=O)N[C@@H](CC(N)=O)C(=O)N[C@@H](Cc1ccccc1)C(=O)N[C@H](C(=O)N1CCC[C@H]1C(=O)N[C@H](C(=O)N[C@@H](CC(N)=O)C(=O)N[C@H](C(=O)NCC(=O)N[C@@H](CO)C(=O)N[C@@H](CCCCN)C(=O)N[C@@H](C)C(=O)N[C@@H](Cc1ccccc1)C(N)=O)C(C)C)[C@@H](C)O)C(C)C)C(C)C,-11%,x,x,-2%,x,x
